Test results published in PubChem BioAssay (EPA / NIEHS).
“And” between values parts separate entries of the source, which are not always exact repeats. Equal entries are not always repeated. Records with an inconclusive call do not appear. The source made the active and inactive calls. How the source made its calls, unless noted: active means hit-call score of the fitted dose curve at least 0.9, where 1 is the maximum; inactive means score below 0.9.

system: not listed separately; assay: CCTE_Mundy_HCI_Cortical_NOG_NeuronCount: CCTE's Neurite Outgrowth Assay in rat cortical cells for Neuron Count, Mundy Lab (AID 2284236; active means hit-call score of the fitted dose curve at least 0.9, where 1 is the maximum;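 further: neurons counted by imaging betaIII-tubulin and Hoechst stained cortical cells; cells exposed to compound for about 48 hours before fixation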); details: not given
Summary of the method: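 Read-out: neuron number by high-content imaging of betaIII-tubulin (Alexa Fluor-488) and Hoechst-labelled rat primary cortical cells.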

Row | SMILES | outcome
1 | CCCCC(CC)COC(=O)COc1ccc(Cl)cc1C (stereo not drawn) | inactive
2 | c1ccc2scnc2c1 | inactive
3 | N#CCCNCCC#N | inactive

system: not listed separately; assay: CCTE_Mundy_HCI_Cortical_NOG_BPCount: CCTE's Neurite Outgrowth Assay in rat cortical cells for Branch Point Count, Mundy Lab (AID 2284237); details: not given
Summary of the method: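 Measured 50.33 h after dosing, this morphology endpoint uses rat primary cortical cultures labelled for betaIII-tubulin. Branch points are quantified by high-content imaging, with DMSO as negative control and baseline.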

Row | SMILES | outcome
4 | CCCCC(CC)COC(=O)COc1ccc(Cl)cc1C (stereo not drawn) | inactive
5 | CC(C)Cc1ccc(C(C)C(=O)O)cc1 (stereo not drawn) | inactive
6 | c1ccc2scnc2c1 | inactive
7 | N[C@@H](CCC(=O)O)C(=O)O | inactive
8 | N#CCCNCCC#N | inactive

read-out: Collagen I, COL1A1 (gene 1277); assay: BSK_MyoF_CollagenI: BioMAP Diversity Plus: MyoF Assay for Collagen I Biomarker Activity (AID 2284238); details: primary human lung fibroblasts
Summary of the method: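 Human lung fibroblasts were exposed to test chemical for 24 h, then Collagen I was quantified by ELISA. Activity was fitted in the increasing direction against DMSO as the negative control and baseline.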

Row | SMILES | outcome | AC50
9 | O=C1OC2(c3ccc(O)cc3Oc3cc(O)ccc32)c2ccccc21 | inactive | 
10 | CC=CC(=O)C1=C(C)C=CCC1(C)C | inactive | 
11 | c1ccc(Sc2ccccc2)cc1 |  | 30.3 µM (active)
12 | O=C(O)C(F)(F)OC(F)(F)C(F)(F)OC(F)(F)C(F)(F)C(F)(F)C(F)(F)F |  | 30 µM (active) and 31.8 µM (active)
13 | CCCCCCCC1CCCC1=O (stereo not drawn) |  | 32.6 µM (active)
14 | CCC(=O)OCC=Cc1ccccc1 | inactive | 
15 | CC(C)Cc1ccc(C(C)C(=O)O)cc1 (stereo not drawn) | inactive | 
16 | CCOC(=O)C=Cc1ccccc1 | inactive | 
17 | C=C1CC/C=C(\C)CC[C@@H]2[C@@H]1CC2(C)C |  | 25.7 µM (active)
18 | O=S1(=O)CC(Cl)(Cl)C(Cl)(Cl)C1 |  | 1.52 µM (active)
19 | CCCCCCCCCCCCS |  | 20 µM (active)
20 | OCC(F)(OC(F)(F)C(F)(OC(F)(F)C(F)(F)C(F)(F)F)C(F)(F)F)C(F)(F)F (stereo not drawn) |  | 5.55 µM (active) and 3.38 µM (active)
21 | CC(C)(C)c1cccc(O)c1 | inactive | 
22 | CC(=O)OCC=C(C)CCC=C(C)CCC=C(C)C | inactive | 
23 | O=C(O)C(F)(F)C(F)(F)C(F)(F)C(F)(F)C(F)(F)C(F)(F)C(F)(F)C(F)F | inactive | 
